# PubChem BioAssay (NCI)
# The panel holds about 83,000 compounds, 20% with a hit somewhere; the sample as a whole holds those more often.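 The test compound was applied at a single concentration to cells in 96-well plates for 48 hours, and percent growth was recorded.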 Values without a mark were called inactive. Active and inactive are the calls of the source. How the source made its calls: active means growth percent below 10; inactive means the rest.
# Test system: A549/ATCC NSCLC
# Test: NCI-60 one-dose screen, 48 h (100 = growth as untreated, 0 = no growth, -100 = all killed)
# Conditions: 10 µM unless noted
row,Compound,growth
1,CCCCCC(/C=N\NC(=S)N/N=C/C(=C/c1ccccc1)CCCCC)=C\c1ccccc1,74.8%
2,O=C(c1nn(-c2ccccc2)c2c1CC(NCc1ccc(F)cc1)CC2)N1CCCCC1 (stereo unspecified),103%
3,CCOC(=O)c1cc2c(n1Cc1cc(OC)c(OC)c(OC)c1)-c1nc(N)sc1CCC2,28%
4,COC(=O)CC[C@H](C)[C@H]1CC[C@H]2[C@@H]3CC[C@@H]4CC5(CC[C@]4(C)[C@H]3CC(=O)[C@]12C)Nc1ccccc1NC5=NC(C)(C)C (stereo partly specified),82.3%
5,CCN(CC)CCCCCNc1cc(OC(=O)c2ccc(Cl)cc2)cc2cccnc12,95.3%
6,CC1CCc2c(C(=O)Nc3ncc(Cc4cccc([N+](=O)[O-])c4)s3)csc2C1 (stereo unspecified),34.4%
7,COCCNC(=O)Nc1ccc2nc(-c3cccs3)c(-c3cccs3)nc2c1,87.5%
8,OCCn1cc(-c2nc(-c3c[nH]c4ncccc34)cs2)c2cc(F)ccc21,63%
9,N#Cc1ccc(O)c(C2=NCC(c3ccccc3)O2)c1 (stereo unspecified),32%
10,C#CCOC(=O)/C=C/c1cn(-c2ccccc2)nc1-c1ccc(OC)cc1,77.5%
11,CCCC/C(CC)=N\NS(=O)(=O)c1ccc([N+](=O)[O-])cc1,89.1%
12,Nc1n[nH]c2cccc(C#Cc3cccc(NC(=O)c4cc(F)cc(C(F)(F)F)c4)c3)c12,84.4%
13,O=C1/C(=C/c2ccccc2O)CC/C1=C\c1ccccc1O,93.8%
14,Cn1cc(-c2csc(-c3cn(C(=O)OC(C)(C)C)c4ccc(Br)cc34)n2)c2ccnc(Cl)c21,70.3%
15,O=C(Nc1cccc(-c2ccc(N3CCOCC3)nn2)c1)Nc1cccc(C(F)(F)F)c1,56.4%
16,COc1cc(-c2nccc3[nH]c(-c4ccc5cc[nH]c5c4)nc23)cc(OC)c1OC,-28.5% (active)
17,C=CC[Se]C(=O)Cc1c(C)n(C(=O)c2ccc(Cl)cc2)c2ccc(OC)cc12,-5.21% (active)
18,Cc1cc(C(=O)O)c(C)n1-c1cccc(C(=O)O)c1,71.4%
19,COCCOc1cc2ncnc(N3CCN(c4cc(S(C)(=O)=O)c(C)cc4Cl)CC3)c2cc1OCCOC,90.6%
20,O=C(N(c1ccccc1)c1ccccc1)n1cc(I)c2nc(Cl)nc(Cl)c21,60.2%
21,C=CCn1c(SCC(=O)Nc2ccc(C(=O)/C=C/c3ccc(Cl)cc3)cc2)nnc1-c1ccc(Br)cc1,65.4%
22,C=CCN=c1sc2c(n1NC(=O)c1cc3ccc1CCc1ccc(cc1)CC3)C(=O)c1ccccc1C2=O,23.3%
23,Nc1c(C(=O)Nc2ccccc2F)sc2nc3c(cc12)CCCC3,39.5%
24,COc1ccc(/C=N\Nc2nc(SCCC(C)C)nc(-c3ccc(OC)cc3)c2C#N)cc1,70.9%
25,CC(C)=CCCC(C)c1ccc(C)c2c1OCN(CCCCCO)C2 (stereo unspecified),82.5%
26,CCCCCN1C(=O)/C(=c2\sc3n(c2=O)C2C(NN=3)N(CC)C(=O)N2CC)c2ccccc21 (stereo unspecified),-85% (active)

# Test system: 786-0 renal
# Test: as above
# Conditions: 10 µM unless noted
row,Compound,growth
1,O=c1c2ccccc2n2cnc3ccc(Cl)c1c32,73.3%
2,CCN(CC)CC(O)COc1c(Br)c(Br)c(Br)c2c1OC(C)(C)C2 (stereo unspecified),51.3%
3,N#Cc1c(-c2ccccc2)cc(-c2ccccc2)n(CCCC(=O)Nc2ccccc2N)c1=O,63.9%
4,CC1OC(n2c3ccccc3c3c4c(c5c6ccccc6[nH]c5c32)C(=O)N(CCN2CCCC2)C4=O)CC(O)C1O (stereo unspecified),18%
5,CCOC(=O)NC(C)C,95.6%
6,COc1ccc2[nH]c(C(=O)N3CCN(C(=O)OCc4ccc5c(Cl)cc(Cl)c(O)c5n4)CC3)cc2c1,-91.7% (active)
7,O=C(/C=C/c1ccccc1)Nc1ncc(Cc2ccccc2Cl)s1,45.7%
8,COC12C=C/C(=C(/C(=O)OCc3ccncc3)C(=O)CCCCCCCCC3(OC)C=C/C(=C(/C(=O)OCc4ccncc4)C(=O)CCCCCCCC1)O3)O2,-50.9% (active)
9,CC(C)=CC(=O)OCC(=O)O[C@@H]1C[C@]2(C(C)C)O[C@@]1(C)[C@@H]1CC[C@@H](C)[C@H]1[C@@H]2OC(=O)/C=C/c1ccccc1,66%
10,COc1ccc(Cc2cnc(NC(=O)c3cc(C)oc3C)s2)cc1,43.4%
11,NC(Cc1ccc(O)c([N+](=O)[O-])c1)C(=O)O (stereo unspecified),99.2%
12,CC(C)COc1nc2c(c(=O)n(C)c(=O)n2C)n1C,104%
13,CCc1ccccc1-n1c(-c2ccc(OC)cc2)cc(-c2ccc(OC)cc2)c(C#N)c1=O,33.7%
14,CCCCCOC(=O)c1c(C)[nH]c(/C=C2\N=C(c3ccc[nH]3)C=C2OC)c1C,-16.9% (active)
15,CCCCCC(/C=N\NC(=S)N/N=C/C(=C/c1ccccc1)CCCCC)=C\c1ccccc1,79.9%
16,O=C(c1nn(-c2ccccc2)c2c1CC(NCc1ccc(F)cc1)CC2)N1CCCCC1 (stereo unspecified),96.4%
17,CCOC(=O)c1cc2c(n1Cc1cc(OC)c(OC)c(OC)c1)-c1nc(N)sc1CCC2,36.8%
18,COC(=O)CC[C@H](C)[C@H]1CC[C@H]2[C@@H]3CC[C@@H]4CC5(CC[C@]4(C)[C@H]3CC(=O)[C@]12C)Nc1ccccc1NC5=NC(C)(C)C (stereo partly specified),81.1%
19,CCN(CC)CCCCCNc1cc(OC(=O)c2ccc(Cl)cc2)cc2cccnc12,106%
20,CC1CCc2c(C(=O)Nc3ncc(Cc4cccc([N+](=O)[O-])c4)s3)csc2C1 (stereo unspecified),30.1%

row,Compound,growth
1,COCCNC(=O)Nc1ccc2nc(-c3cccs3)c(-c3cccs3)nc2c1,96.9%
2,OCCn1cc(-c2nc(-c3c[nH]c4ncccc34)cs2)c2cc(F)ccc21,81.9%
3,N#Cc1ccc(O)c(C2=NCC(c3ccccc3)O2)c1 (stereo unspecified),33.2%
4,C#CCOC(=O)/C=C/c1cn(-c2ccccc2)nc1-c1ccc(OC)cc1,98.9%
5,CCCC/C(CC)=N\NS(=O)(=O)c1ccc([N+](=O)[O-])cc1,103%
6,Nc1n[nH]c2cccc(C#Cc3cccc(NC(=O)c4cc(F)cc(C(F)(F)F)c4)c3)c12,86.4%
7,O=C1/C(=C/c2ccccc2O)CC/C1=C\c1ccccc1O,54.3%
8,Cn1cc(-c2csc(-c3cn(C(=O)OC(C)(C)C)c4ccc(Br)cc34)n2)c2ccnc(Cl)c21,74.7%
9,O=C(Nc1cccc(-c2ccc(N3CCOCC3)nn2)c1)Nc1cccc(C(F)(F)F)c1,92.1%
10,COc1cc(-c2nccc3[nH]c(-c4ccc5cc[nH]c5c4)nc23)cc(OC)c1OC,-56% (active)
11,C=CC[Se]C(=O)Cc1c(C)n(C(=O)c2ccc(Cl)cc2)c2ccc(OC)cc12,-50.5% (active)
12,Cc1cc(C(=O)O)c(C)n1-c1cccc(C(=O)O)c1,106%
13,COCCOc1cc2ncnc(N3CCN(c4cc(S(C)(=O)=O)c(C)cc4Cl)CC3)c2cc1OCCOC,105%
14,O=C(N(c1ccccc1)c1ccccc1)n1cc(I)c2nc(Cl)nc(Cl)c21,57.7%
15,C=CCn1c(SCC(=O)Nc2ccc(C(=O)/C=C/c3ccc(Cl)cc3)cc2)nnc1-c1ccc(Br)cc1,89%
16,C=CCN=c1sc2c(n1NC(=O)c1cc3ccc1CCc1ccc(cc1)CC3)C(=O)c1ccccc1C2=O,-21.8% (active)
17,Nc1c(C(=O)Nc2ccccc2F)sc2nc3c(cc12)CCCC3,33.2%
18,COc1ccc(/C=N\Nc2nc(SCCC(C)C)nc(-c3ccc(OC)cc3)c2C#N)cc1,-2.8% (active)
19,CC(C)=CCCC(C)c1ccc(C)c2c1OCN(CCCCCO)C2 (stereo unspecified),69.5%
20,CCCCCN1C(=O)/C(=c2\sc3n(c2=O)C2C(NN=3)N(CC)C(=O)N2CC)c2ccccc21 (stereo unspecified),-61.6% (active)
